# Records with an inconclusive call do not appear. Entries that show only a call come without a potency. The source made the active and inactive calls. Unless noted, calls come from the whole dose curve; as a rule, active = well fitted curve in the direction sought with a large enough effect in the repeat runs; inconclusive = weak or mixed curves; inactive = no such curve, though single readings can be large; an effect the other way counts as inactive or inconclusive.
# Experiments:
# [1] = qHTS assay for identifying genotoxic compounds that show differential cytotoxicity against isogenic chicken DT40 cell lines with known DNA damage response pathways - wild type cell line (AID 743012); note: nearly all actives have a fitted effect of over 60% in size; note: potency is the fitted concentration of half-maximal effect
# Outline: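 Parental DNA repair-proficient DT40 cells, 300 per well, were pre-incubated ~0.5 h at 37 C/5% CO2, pin-dosed with compounds in DMSO, then incubated 40 h. Viability was read as CellTiter-Glo luminescence after 30 min at room temperature.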
# [2] = qHTS assay for identifying genotoxic compounds that show differential cytotoxicity against isogenic chicken DT40 cell lines with known DNA damage response pathways - Rev3 mutant cell line (AID 743014); note: nearly all actives have a fitted effect of over 55% in size
# [3] = qHTS assay for identifying genotoxic compounds that show differential cytotoxicity against isogenic chicken DT40 cell lines with known DNA damage response pathways - Rad54/Ku70 mutant cell line (AID 743015); note: nearly all actives have a fitted effect of over 60% in size
# [4] = qHTS assay to identify small molecule antagonists of the androgen receptor (AR) signaling pathway - cell viability counter screen (AID 743033; note: nearly all actives have a fitted effect of over 45% in size)
# [5] = qHTS assay to identify small molecule antagonists of the androgen receptor (AR) signaling pathway using the MDA cell line - cell viability counter screen (AID 743041; note: nearly all actives have a fitted effect of over 45% in size)
# Outline: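 R1881-driven MDA-kb2 AR-luc cells, 3,000/well, were dosed with library compounds for 16 h; cell health came from CellTiter-Fluor fluorescence in the reporter wells.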
# [6] = qHTS assay to identify small molecule antagonists of the thyroid receptor (TR) signaling pathway - cell viability counter screen (AID 743064); note: nearly all actives have a fitted effect of over 50% in size; note: potency is the fitted concentration of half-maximal effect
# Outline: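 Rat GH3 pituitary tumor cells stably expressing two TR response elements driving luciferase were plated, rested 4 h, then dosed with library compounds and T3 (1 nM final). After 23.5 h at 37 °C, CellTiter-Fluor was added for 30 min and fluorescence recorded.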
# [7] = qHTS assay to identify small molecule antagonists of the thyroid receptor (TR) signaling pathway (AID 743065); note: nearly all actives have a fitted effect of over 55% in size
# Outline: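 Antagonism measured as loss of luciferase signal in GH3 cells stably carrying a TRE-luciferase reporter, co-treated with compound and T3 (1 nM final) for 23.5 h at 37 C. Viability was read in the same well by CellTiter-Fluor.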
# [8] = system: thyroid hormone receptor (rat, GH3 cells); assay: qHTS assay to identify small molecule agonists of the thyroid receptor (TR) signaling pathway (AID 743066; calls by dose curve; note: potency is the fitted concentration of half-maximal effect)
# [9] = target: Estrogen receptor (Homo sapiens) (UniProt P03372); assay: qHTS assay to identify small molecule antagonists of the estrogen receptor alpha (ER-alpha) signaling pathway (AID 743069; active = well fitted curve in the direction sought with a large enough effect in the signal ratio in the repeat runs, not every such curve was filed as active; the % refers to the signal ratio)
# Estrogen receptor (Homo sapiens), sequence (P03372 whole entry, looked up): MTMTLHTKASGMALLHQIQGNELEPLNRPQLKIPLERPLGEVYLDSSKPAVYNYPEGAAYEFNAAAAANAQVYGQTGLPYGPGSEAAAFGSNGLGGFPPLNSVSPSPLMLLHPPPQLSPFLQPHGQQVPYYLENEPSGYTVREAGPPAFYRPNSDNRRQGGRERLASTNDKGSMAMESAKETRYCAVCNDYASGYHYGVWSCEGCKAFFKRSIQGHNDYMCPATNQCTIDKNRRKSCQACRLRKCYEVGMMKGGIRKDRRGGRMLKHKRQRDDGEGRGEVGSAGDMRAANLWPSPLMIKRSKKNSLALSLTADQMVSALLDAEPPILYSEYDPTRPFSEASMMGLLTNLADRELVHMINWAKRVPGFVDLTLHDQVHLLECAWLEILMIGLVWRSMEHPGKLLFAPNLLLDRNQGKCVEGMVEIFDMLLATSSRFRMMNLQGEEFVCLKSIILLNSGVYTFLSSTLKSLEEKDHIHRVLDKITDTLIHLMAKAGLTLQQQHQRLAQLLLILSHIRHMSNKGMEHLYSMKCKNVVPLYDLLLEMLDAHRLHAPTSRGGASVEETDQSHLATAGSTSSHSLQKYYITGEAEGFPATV
# Outline: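 Compound effects are measured against 17beta-estradiol stimulation in HEK293 cells with a UAS-controlled beta-lactamase reporter for ER-alpha. Exposure lasts 18 hr at 37C; LiveBLAzer B/G FRET substrate follows for 2 hr at room temperature.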
# [10] = qHTS assay to identify small molecule antagonists of the estrogen receptor alpha (ER-alpha) signaling pathway - cell viability counter screen (AID 743074; calls by dose curve;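 note: HEK293 cells carrying ER-alpha-UAS-bla reporter stimulated with 17beta-estradiol; nearly all actives have a fitted effect of over 45% in size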)
# [11] = target: Estrogen receptor (Homo sapiens) (UniProt P03372); assay: qHTS assay to identify small molecule agonists of the estrogen receptor alpha (ER-alpha) signaling pathway (AID 743075; calls by dose curve)
# [12] = target: Estrogen receptor (Homo sapiens) (UniProt P03372); assay: qHTS assay to identify small molecule agonists of the estrogen receptor alpha (ER-alpha) signaling pathway using the BG1 cell line (AID 743079); note: nearly all actives have a fitted effect of over 20% in size; note: potency is the fitted concentration of half-maximal effect
# [13] = qHTS assay to identify small molecule antagonists of the estrogen receptor alpha (ER-alpha) signaling pathway using the BG1 cell line (AID 743080; calls by dose curve;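 note: BG1 cells stimulated with 17beta-estradiol alongside compound; nearly all actives have a fitted effect of over 25% in size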)
# Outline: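 Readout is ONE-Glo luminescence, taken 30 min at room temperature after reagent addition, preceded by a CellTiter-Fluor viability read; BG1-Luc-4E2 cells had received compound and 17beta-estradiol for 21.5 h at 37 C.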
# [14] = qHTS assay to identify small molecule antagonists of the estrogen receptor alpha (ER-alpha) signaling pathway using the BG1 cell line - cell viability counter screen (AID 743081);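 note: compound given together with 17beta-estradiol as the ER stimulus; nearly all actives have a fitted effect of over 45% in size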
# Aromatase (Homo sapiens) = Aromatase (Homo sapiens) (UniProt P11511); assay: qHTS assay to identify aromatase inhibitors (AID 743083); note: nearly all actives have a fitted effect of over 55% in size
# Aromatase (Homo sapiens), sequence (P11511 whole entry, looked up): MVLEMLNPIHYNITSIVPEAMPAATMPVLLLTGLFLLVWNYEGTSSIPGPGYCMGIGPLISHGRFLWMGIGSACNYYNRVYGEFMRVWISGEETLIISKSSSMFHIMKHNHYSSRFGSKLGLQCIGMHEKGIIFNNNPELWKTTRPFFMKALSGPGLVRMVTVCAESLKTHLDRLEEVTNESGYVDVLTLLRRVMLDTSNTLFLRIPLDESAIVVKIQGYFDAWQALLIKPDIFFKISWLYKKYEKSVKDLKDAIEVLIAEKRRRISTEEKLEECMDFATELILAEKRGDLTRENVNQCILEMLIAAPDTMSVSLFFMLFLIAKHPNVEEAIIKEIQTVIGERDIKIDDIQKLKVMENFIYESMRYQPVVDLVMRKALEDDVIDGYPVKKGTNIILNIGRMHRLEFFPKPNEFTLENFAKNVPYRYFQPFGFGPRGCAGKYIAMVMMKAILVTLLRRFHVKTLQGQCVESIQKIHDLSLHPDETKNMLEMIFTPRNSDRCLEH
# [15] = qHTS assay to identify aromatase inhibitors - cell viability counter screen (AID 743084);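 note: cells stimulated with testosterone during compound exposure; nearly all actives have a fitted effect of over 55% in size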; note: potency is the fitted concentration of half-maximal effect
# [16] = qHTS assay to identify small molecule antagonists of the glucocorticoid receptor (GR) signaling pathway - cell viability counter screen (AID 720693); note: nearly all actives have a fitted effect of over 55% in size
# [17] = target: Androgen receptor (Homo sapiens) (UniProt P10275); assay: qHTS assay to identify small molecule antagonists of the androgen receptor (AR) signaling pathway (AID 743035; active = well fitted inhibition curve with a large enough effect in the signal ratio in the repeat runs, not every such curve was filed as active; the % refers to the signal ratio)
# Androgen receptor (Homo sapiens), sequence (P10275 whole entry, looked up): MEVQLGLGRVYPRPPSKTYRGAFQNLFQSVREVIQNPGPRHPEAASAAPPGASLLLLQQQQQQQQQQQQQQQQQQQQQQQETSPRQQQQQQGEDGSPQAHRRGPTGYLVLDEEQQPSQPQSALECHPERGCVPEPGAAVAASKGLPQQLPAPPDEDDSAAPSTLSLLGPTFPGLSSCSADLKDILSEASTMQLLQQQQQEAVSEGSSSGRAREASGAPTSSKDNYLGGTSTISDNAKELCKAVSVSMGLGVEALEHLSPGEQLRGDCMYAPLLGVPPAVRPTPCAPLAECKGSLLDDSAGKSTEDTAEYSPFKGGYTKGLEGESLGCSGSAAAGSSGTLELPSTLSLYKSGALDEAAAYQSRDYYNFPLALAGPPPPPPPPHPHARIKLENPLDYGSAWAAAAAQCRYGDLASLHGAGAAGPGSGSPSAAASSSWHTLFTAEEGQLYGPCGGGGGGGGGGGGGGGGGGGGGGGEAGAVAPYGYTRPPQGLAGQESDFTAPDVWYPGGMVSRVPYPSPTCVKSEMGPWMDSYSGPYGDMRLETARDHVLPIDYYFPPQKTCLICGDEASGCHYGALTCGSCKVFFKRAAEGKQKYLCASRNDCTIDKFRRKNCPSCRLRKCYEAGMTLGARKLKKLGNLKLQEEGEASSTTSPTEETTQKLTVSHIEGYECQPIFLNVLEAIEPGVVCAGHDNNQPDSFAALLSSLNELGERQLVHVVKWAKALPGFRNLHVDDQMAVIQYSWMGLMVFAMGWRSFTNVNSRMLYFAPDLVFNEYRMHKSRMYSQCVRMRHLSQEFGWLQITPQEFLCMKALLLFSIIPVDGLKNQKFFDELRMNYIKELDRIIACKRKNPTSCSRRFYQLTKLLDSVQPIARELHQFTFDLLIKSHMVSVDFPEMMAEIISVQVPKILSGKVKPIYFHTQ
# Outline: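 HEK293 cells stably carrying a UAS-driven beta-lactamase reporter (AR-UAS-bla GripTite) were plated for 4 h at 37C, then given compound and the agonist R1881 and incubated 16 h. Reporter activity was read by LiveBLAzer B/G FRET fluorescence after 2 h at room temperature.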
# [18] = target: Androgen receptor (Homo sapiens) (UniProt P10275); assay: qHTS assay to identify small molecule agonists of the androgen receptor (AR) signaling pathway using the MDA cell line (AID 743040; note: nearly all actives have a fitted effect of over 20% in size); conditions: MDA-kb2 AR-luc cells, MMTV luciferase, 16 h; activity change: at 70.3 µM (top of the series), active compounds read high
# Outline: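 After a 5 h incubation at 37C and 0% CO2, MDA-kb2 reporter cells were dosed with compounds in DMSO and kept 16 h under the same conditions. Luciferase activity was then read as luminescence with ONE-Glo.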
# [19] = target: Androgen receptor (Homo sapiens) (UniProt P10275); assay: qHTS assay to identify small molecule antagonists of the androgen receptor (AR) signaling pathway using the MDA cell line (AID 743042; note: nearly all actives have a fitted effect of over 55% in size)
# Outline: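 Antagonist mode: compounds plus R1881 agonist added to MDA-kb2 AR-luc cells, incubated 16 h at 37C. Luciferase reporter luminescence quantified, with multiplexed CellTiter-Fluor readout for cell viability.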
Compound,Potency [1],Potency [2],Potency [3],Potency [4],Potency [5],Potency [6],Potency [7],Potency [8],Potency [9],Potency [10],Potency [11],Potency [12],Potency [13],Potency [14],Potency (Aromatase (Homo sapiens)),Potency [15],Potency [16],Potency [17],Potency [18],Potency [19]
FC(Cl)(Cl)C(F)(Cl)Cl,inactive,inactive,inactive,inactive,inactive,inactive,inactive,inactive,inactive,inactive,inactive,inactive,inactive,inactive,inactive,inactive,–,–,–,–
CCOP(=S)(OCC)Oc1ccc(S(C)=O)cc1 (configuration not stated),–,–,–,inactive,inactive,inactive,inactive,inactive,–,inactive,inactive,inactive,inactive,inactive,inactive,inactive,inactive,–,–,–
CN1CC[C@]23c4c5ccc(O)c4O[C@H]2[C@@H](O)C=C[C@H]3[C@H]1C5,–,–,–,inactive,inactive,inactive,–,inactive,–,inactive,–,–,inactive,inactive,inactive,inactive,inactive,inactive,inactive,inactive
CC(C)(C)N(NC(=O)c1ccc(Cl)cc1)C(=O)c1ccccc1,–,–,–,inactive,inactive,3.42 µM (active),inactive,inactive,–,inactive,inactive,–,inactive,–,inactive,7.65 µM (active),inactive,–,inactive,inactive
COC1CC(=C(c2cccs2)c2cccs2)C[N+](C)(C)C1 (configuration not stated),23.7 µM (active),–,–,inactive,inactive,inactive,inactive,inactive,inactive,inactive,inactive,–,inactive,inactive,inactive,inactive,inactive,–,–,–
Nc1ccc2c(c1)Cc1ccccc1-2,–,–,–,inactive,–,inactive,inactive,inactive,inactive,inactive,–,4.3 µM (active),–,inactive,inactive,inactive,inactive,–,–,–
O=S(=O)(c1ccccc1)c1ccccc1,–,inactive,inactive,inactive,inactive,–,inactive,inactive,–,inactive,–,–,–,inactive,inactive,inactive,inactive,–,–,–
O=C(Cl)OCCOCCOC(=O)Cl,inactive,inactive,inactive,inactive,inactive,inactive,inactive,27.3 µM (active),inactive,–,inactive,inactive,–,inactive,inactive,inactive,–,–,inactive,inactive
